Screens deposited in PubChem by several laboratories.
Mcl1-Bid inh: Mcl-1/Bid interaction inhibition; Q07820; TR-FRET Mcl-1/Bid-Dy647 peptide binding, 1536-well; inhibition, % at 21.7 µM; hit rate 0.97% among 220,000;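 active = compounds that cut the binding signal by more than half at the single screening dose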;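 also: His-tagged Mcl-1 with europium anti-His antibody binding Bid BH3 peptide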
Target sequence (Q07820 whole entry, looked up): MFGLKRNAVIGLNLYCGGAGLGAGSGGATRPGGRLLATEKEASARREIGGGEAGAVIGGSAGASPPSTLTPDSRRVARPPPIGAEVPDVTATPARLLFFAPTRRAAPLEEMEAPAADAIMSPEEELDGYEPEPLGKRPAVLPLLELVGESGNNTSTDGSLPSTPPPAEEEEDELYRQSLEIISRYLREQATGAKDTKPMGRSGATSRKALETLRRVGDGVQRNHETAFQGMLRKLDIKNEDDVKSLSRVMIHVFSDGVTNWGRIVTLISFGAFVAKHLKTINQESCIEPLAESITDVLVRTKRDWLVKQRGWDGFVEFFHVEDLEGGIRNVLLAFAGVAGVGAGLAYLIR
Pf gamet viab: kills late stage P. falciparum gametocytes; P. falciparum stage V gametocytes, ATP luminescence, 24 h; inhibition, % at 10.9 µM; hit rate 0.065% among 150,000; AID 743093;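 active = inhibition above the mean plus 3 SD of compounds within the control limits, set per campaign, cut at about 38% in these data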
14-3-3 Bad PPI: disrupts binding of bovine 14-3-3 zeta to phospho-Bad peptide; P63103; TR-FRET 14-3-3zeta/Dy647-pBad peptide displacement, 1 h; inhibition, % at 21.7 µM; hit rate 0.71% among 220,000;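 active = inhibition above about 70%, limit read from the data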
Target sequence (P63103 whole entry, looked up): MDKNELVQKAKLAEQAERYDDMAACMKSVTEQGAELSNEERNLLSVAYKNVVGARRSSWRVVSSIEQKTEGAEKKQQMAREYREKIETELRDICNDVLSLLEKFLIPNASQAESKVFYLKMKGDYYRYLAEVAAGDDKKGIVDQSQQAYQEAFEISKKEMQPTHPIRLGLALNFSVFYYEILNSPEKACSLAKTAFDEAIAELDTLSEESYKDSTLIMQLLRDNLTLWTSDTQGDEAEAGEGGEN
Bim-Mcl-1: inhibitors of Bim-Mcl-1 interaction, human. hit rate 0.1% among 190,000. inhibition, % at 10 µM. Q07820. Bead-based flow cytometry, Bim peptide-Mcl-1 binding; in the data active = inhibition above about 40%
Mcl1 Noxa PPI: disrupts binding of human Mcl-1 to Noxa peptide | TR-FRET Mcl-1/Noxa peptide binding, 2 h | inhibition, % at 21.7 µM | Q07820 | hit rate 1.5% among 220,000;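 active = compounds that cut the protein-peptide binding signal by more than 50% relative to plate controls in a single-dose test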;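 also: His-tagged Mcl-1 with rhodamine Noxa BH3 peptide and terbium anti-His antibody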
Hck-Nef inh: inhibitors of human Hck kinase activated by Nef; inhibition, % at 20 µM; hit rate 0.68% among 220,000; Recombinant Hck-YEEI plus Nef, Z-Lyte FRET kinase assay;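 active = Hck-Nef kinase inhibition above about 50%, limit read from the data; inactive = inhibition below that limit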
Hck-Nef confirm: confirmation of Hck-Nef kinase inhibitors. AID 463188. calls only at 10 µM. shares compounds with Hck-Nef inh. hit rate 28% among 1,300. Recombinant Hck-YEEI:Nef, Z-Lyte FRET kinase assay;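 active = average inhibition of at least 50%, with Z-scores no higher than 3 in both the phospho-tyrosine peptide and fluorescence counterscreens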
Of the large screens only hits and unclear results are named; the others gave an inactive call (follow-up assays come after a bar, where shown); ! = a repeat was not active; [ ] = another dose, or the depositor's remark. Only some compounds are listed: those with a hit (about 2.9% of all), similar ones and a draw of the others.

CC(=O)Nc1ccccc1C(=O)C(=O)Nc1cccc(C(=O)N2CCC3(CC2)OCCO3)c1	none
Cn1cnc([N+](=O)[O-])c1Sc1ccc([N+](=O)[O-])cc1	none (no result: Pf gamet viab)
c1ccc(CCN2CCC(N3CCN(c4ccccc4)CC3)CC2)cc1	none (no result: Pf gamet viab)
Cc1ccc(N2C(=O)NC(=O)/C(=C\c3cn(CC(=O)O)c4ccccc34)C2=O)cc1	none (no result: Mcl1-Bid inh, 14-3-3 Bad PPI, Bim-Mcl-1, Mcl1 Noxa PPI, Hck-Nef inh)
C=C1C2C[C@H](O)C(C)(C)[C@@]2(O)[C@H](O)C[C@]23C[C@@](C)(O)[C@H](CC[C@H]12)[C@H]3OC(C)=O (stereo partly drawn)	14-3-3 Bad PPI 92.9[fluorescence artefact?]
Cc1cccc(OCC(=O)N2CCN(Cc3ccncc3)CC2)c1	Mcl1-Bid inh 60.1 (no result: Pf gamet viab)
Cc1ccc(Sc2ccc(C=C3C(=O)N(C)C(=O)N(C)C3=O)o2)cc1	Hck-Nef inh 70.3 (no result: Pf gamet viab)
CCCCCc1nc2c(c(=O)c3ccccc3n2C)c(=O)n1C1CCCCCC1	Mcl1-Bid inh 54.2
CCN(CC)CCN=Cc1c(O)n(CCc2ccccc2)c(=O)[nH]c1=O	Hck-Nef inh 62.3 (no result: Pf gamet viab) | Hck-Nef confirm inactive
COc1ccc(CCNCc2sccc2C)cc1	none (no result: Mcl1-Bid inh, 14-3-3 Bad PPI, Bim-Mcl-1, Mcl1 Noxa PPI, Hck-Nef inh)
O=Cc1c(C(=O)O)n(Cc2ccc(Cl)cc2)c2ccccc12	Mcl1 Noxa PPI 65.0
O=C(COc1ccccc1)N1CCN(Cc2c[nH]c3ccccc23)CC1	Mcl1-Bid inh 67.6, 14-3-3 Bad PPI 81.1 (no result: Pf gamet viab)
Cc1ccccc1-n1c(O)c(C=NCCN2CCOCC2)c(=O)[nH]c1=O	none (no result: Pf gamet viab)
Cc1ccccc1CN1CCN(C(=O)Cc2ccccc2)CC1	none
CN1C2CCC1CC(=NO)C2	none (no result: Pf gamet viab)
O=C1NC(=S)N(c2ccccc2F)C(=O)/C1=C\c1cccs1	Mcl1 Noxa PPI 86.2
COc1ccccc1OCC#CCN1CCCC(C)C1 (stereo not drawn)	none
O=C(c1cccn2c(=O)c3ccccc3nc12)N1CCC2(CC1)OCCO2	none (no result: Pf gamet viab)
CCC(CC)N1CCN(C(=O)Cc2ccccc2)CC1	14-3-3 Bad PPI 71.2 (no result: Pf gamet viab)
COc1ccc(C(C)=O)cc1CC(C(=O)c1ccc(C)c(C)c1)N(C)C (stereo not drawn)	none
C/C(CC(c1ccccc1)c1c(O)c2ccccc2oc1=O)=N\NC(N)=S (stereo not drawn)	none
CN1CC[C@]2(c3cccc(O)c3)Cc3nc4ccccc4cc3C[C@H]2C1	none (no result: Pf gamet viab, Hck-Nef inh)
O=C(O)c1cccc2c1NC(c1cccc([N+](=O)[O-])c1)C1CC(Sc3ccccc3[N+](=O)[O-])C(Cl)C21 (stereo not drawn)	Mcl1 Noxa PPI 98.5 (no result: Pf gamet viab)
C=CCn1c(O)c(C(C)=NCC2CCCO2)c(=O)[nH]c1=O (stereo not drawn)	Mcl1-Bid inh 77.5 (no result: Bim-Mcl-1)
Cc1ccc(NP(=O)(c2ccccc2)c2nc3ccccc3s2)cc1 (stereo not drawn)	none
CCN(CC)C(=O)c1ccc2c(c1)C1C(Cl)C(Sc3ccccc3[N+](=O)[O-])CC1C(C(=O)O)N2 (stereo not drawn)	Mcl1 Noxa PPI 63.4, Hck-Nef inh 63.1 (no result: Pf gamet viab, Bim-Mcl-1) | Hck-Nef confirm inactive
NC(=S)N/N=C/c1coc2ccccc2c1=O	Hck-Nef inh 52.9 (no result: Pf gamet viab) | Hck-Nef confirm inactive
O=C1NC(=O)N(CC2CCCO2)C(=O)/C1=C/c1cccs1 (stereo not drawn)	none (no result: Bim-Mcl-1)
CCCCN(Cc1ccccc1)C1CCN(CCc2ccccc2)CC1	Mcl1 Noxa PPI 50.7
COc1cc(CN2CCN(C(=O)COc3ccccc3)CC2)cc(OC)c1OC	14-3-3 Bad PPI 77.7
COc1ccccc1CN1CCN(C(=O)COc2cccc(C)c2)CC1	none
CN1CCCC(C(=O)c2ccc(-c3ccccc3)cc2)C1 (stereo not drawn)	none (no result: Mcl1-Bid inh, 14-3-3 Bad PPI, Bim-Mcl-1, Mcl1 Noxa PPI, Hck-Nef inh)
C[C@]12CC(=CO)C(=O)C[C@@H]1CC[C@@H]1[C@@H]2CC[C@@]2(C)[C@H]1CC[C@]2(C)O	none (no result: Pf gamet viab, Hck-Nef inh)
CCCCC(C)C(OC(=O)CC(CC(=O)O)C(=O)O)C(CC(C)CC(O)CCCCC(O)CC(O)C(C)N)OC(=O)CC(CC(=O)O)C(=O)O (stereo not drawn)	none (no result: Pf gamet viab)
COC(=O)C1=C(c2ccc(F)cc2F)C[C@@H]2CC[C@H]1N2C(=O)NCCOc1ccccc1	none (no result: Mcl1-Bid inh, 14-3-3 Bad PPI, Bim-Mcl-1, Mcl1 Noxa PPI, Hck-Nef inh)
N#Cc1ccccc1NC(=O)CN1CC=C(c2ccccc2)CC1	Hck-Nef inh 55.1 | Hck-Nef confirm inactive
COc1cccc(N2C(=O)NC(=O)/C(=C/c3ccc4c5c(cccc35)CC4)C2=O)c1	Mcl1 Noxa PPI 51.6
CN1CCN(c2ccc3nccnc3c2)CC1	none
O=C1NC(=O)C(=Cc2cc3c(cc2[N+](=O)[O-])OCO3)C(=O)N1	none (no result: Pf gamet viab)
COc1ccc(N2C(=O)NC(=O)/C(=C/c3ccc4c(c3)Cc3ccccc3-4)C2=O)cc1	Hck-Nef inh 87.1 (no result: Pf gamet viab)
CCCCCc1nc2ccccc2c(=O)n1-c1ccccc1[N+](=O)[O-]	none
C[N+]1(C)C2CCC1CC(OC(=O)C(CO)c1ccccc1)C2 (stereo not drawn)	14-3-3 Bad PPI 91.4
CC(=NCC1CCCO1)c1c(O)n(C2CCCCC2)c(=O)[nH]c1=O (stereo not drawn)	none (no result: Bim-Mcl-1)
CC(NC(=O)Cc1cccc2ccccc12)C(=O)N1CCC(=O)CC1 (stereo not drawn)	none
O=[N+]([O-])c1cccc(C2N3CCCN23)c1 (stereo not drawn)	none
O=C(O)c1ccc2c(c1)C1C(Cl)C(Sc3ccccc3[N+](=O)[O-])CC1C(c1cccc([N+](=O)[O-])c1)N2 (stereo not drawn)	Mcl1 Noxa PPI 77.1 (no result: Pf gamet viab)
NC(=S)/N=C/c1c(O)[nH]c(=O)[nH]c1=O	Hck-Nef inh 62.9 (no result: Pf gamet viab) | Hck-Nef confirm inactive
C=CCNC(=S)/N=C/c1c(O)[nH]c(=O)[nH]c1=O	Hck-Nef inh 82.6 | Hck-Nef confirm inactive
O=C(O)Cn1cc(/C=C2\C(=O)NC(=O)N(Cc3ccco3)C2=O)c2ccccc21	Hck-Nef inh 74.0 | Hck-Nef confirm inactive
COCCNP(=O)(c1ccccc1)c1nc2ccccc2s1 (stereo not drawn)	Mcl1-Bid inh 57.6 (no result: Pf gamet viab)
Cc1ccc2c(c1Cl)NC(C(=O)O)C1CC(Sc3ccccc3[N+](=O)[O-])C(Cl)C21 (stereo not drawn)	Mcl1 Noxa PPI 97.2 (no result: Pf gamet viab, Bim-Mcl-1)
CN1CCC(N(C)c2nc(-c3ccc([N+](=O)[O-])cc3)nc3ccccc23)CC1	Mcl1 Noxa PPI 94.3
C[C@H](O)[C@H]1CC[C@H]2[C@@H]3CCC4=CC(=O)CC[C@]4(C)[C@H]3CC[C@]12C	none (no result: Pf gamet viab)
CCOc1ccc(N2C(=O)/C(=C\c3cccs3)C(=O)NC2=S)cc1	Mcl1 Noxa PPI 66.7
Cc1cccc(N2CCc3c2nc2ccccc2c3N)c1	14-3-3 Bad PPI 78.2![fluorescence artefact?]
CCCCCCCCN=Cc1c(O)[nH]c(=O)[nH]c1=O	none (no result: Bim-Mcl-1)
CCC1C2Cn3c(nc4ccccc43)C1N(C)O2 (stereo not drawn)	none (no result: Bim-Mcl-1)
Cc1ccnc(-n2c(C)nc3ccccc3c2=O)c1	none (no result: Pf gamet viab)
